Over roughly 4,100 sequences, “RBNS R-value (6-mer enrichment in protein-bound RNA vs input library)” has its median near 0.99; the highest 2% begin near 1.4. The full list was thinned out, with the highest values kept by preference.
Tested on: PfIESI-1 RRM domain (Plasmodium falciparum ortholog aa 875-1232, GST fusion)
Test: RBNS R-value (6-mer enrichment in protein-bound RNA vs input library) (ratio); higher = stronger binding preference; the methods of the paper give 50 / 100 / 500 nM protein instead
Experimental: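 RNA Bind-n-Seq: recombinant GST-tagged IESI-1 RRM domain was incubated at room temperature with a random 40-nt in vitro transcribed RNA library at 250, 500 or 1000 nM protein. Bound RNA was pulled down on glutathione beads and sequenced. R-value is the enrichment of each 6-mer in the bound RNA relative to the input library. Each 6-mer sits inside the random 40-mer context, not as an isolated oligo. Values are replicate 1 only.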

Sequence | RBNS R-value (protein concentration: 250 nM) | RBNS R-value (protein concentration: 500 nM) | RBNS R-value (protein concentration: 1000 nM)
GCUGAC | 1.07 | 1.02 | 1.07
GCCCCU | 1.04 | 0.964 | 1.02
GGAUAU | 0.937 | 0.921 | 0.959
CUUAUA | 0.758 | 0.723 | 0.711
GAUUGC | 1.7 | 1.68 | 1.42
UGACAC | 1.39 | 1.32 | 1.3
CUUGAC | 1.28 | 1.19 | 1.22
GAUUCG | 1.43 | 1.44 | 1.31
CAUUCG | 1.02 | 0.992 | 1.04
UGUGAC | 0.993 | 0.99 | 0.972
AGAAAU | 1.09 | 1.29 | 1.16
GGAUAC | 1.01 | 0.991 | 0.995
AGUACG | 0.91 | 0.935 | 0.91
UACACG | 0.894 | 0.857 | 0.867
UUUGAC | 1.17 | 1.15 | 1.12
AAUUGU | 0.865 | 0.926 | 0.948
AGAUUC | 1.19 | 1.22 | 1.17
AAUUUU | 0.989 | 1.08 | 1.03
GUGAUU | 1.83 | 2.01 | 1.61
AGCGGC | 1.05 | 1.03 | 1.01
CCCAGA | 1.39 | 1.32 | 1.3
UUAUGC | 0.832 | 0.799 | 0.831
AUGUGC | 1.04 | 1.07 | 1

Sequence | RBNS R-value (protein concentration: 250 nM) | RBNS R-value (protein concentration: 500 nM) | RBNS R-value (protein concentration: 1000 nM)
UGGGUC | 0.985 | 0.933 | 1.01
GAUGCA | 1.39 | 1.42 | 1.29
GUAUUG | 0.976 | 0.938 | 0.944
ACCCGU | 1.24 | 1.12 | 1.19
CAGUCU | 0.933 | 0.914 | 0.963
GCCCGG | 1.38 | 1.2 | 1.31
GUCGAG | 0.954 | 0.931 | 0.991
AUGCGG | 1.02 | 1.01 | 1.01
GAGAGA | 1.26 | 1.29 | 1.28
CCUGAA | 1.17 | 1.17 | 1.18
AGUAGA | 1.01 | 1.08 | 1.05
GAUGUG | 1.53 | 1.65 | 1.36
AGUGAC | 1.02 | 1.05 | 1.03
GUGAUG | 2.02 | 2.17 | 1.72
CAGAAU | 1.12 | 1.18 | 1.15
CAAAGA | 1.13 | 1.21 | 1.2
UGUCAC | 0.945 | 0.963 | 0.96
CAUGCA | 0.934 | 0.914 | 0.92
AGAUAU | 0.955 | 1.04 | 0.969
AAAAAU | 1.07 | 1.29 | 1.16
GGAUGA | 1.23 | 1.25 | 1.17
CCGAGC | 1.29 | 1.16 | 1.24
UAUUCA | 0.803 | 0.794 | 0.796

Sequence | RBNS R-value (protein concentration: 250 nM) | RBNS R-value (protein concentration: 500 nM) | RBNS R-value (protein concentration: 1000 nM)
AAUUCC | 1.16 | 1.15 | 1.16
CCCGCU | 1.09 | 0.999 | 1.04
GUGCGC | 0.961 | 0.907 | 0.975
GGCCCG | 1.26 | 1.11 | 1.23
UUAUUA | 0.766 | 0.749 | 0.734
GUUGAG | 0.972 | 0.963 | 1
AAUGCG | 0.939 | 0.968 | 0.95
AGUAGG | 0.965 | 0.969 | 1.02
GUAACA | 0.845 | 0.924 | 0.87
CUACAU | 0.824 | 0.777 | 0.777
CCUUGG | 1.13 | 1.03 | 1.12
GCCGAG | 1.23 | 1.16 | 1.2
AAUUAA | 0.748 | 0.862 | 0.797
CUAACC | 0.953 | 0.903 | 0.903
CGAGUC | 1.09 | 1.04 | 1.06
UGAGAA | 1.33 | 1.39 | 1.34
UACCUA | 0.87 | 0.814 | 0.831
CGAGAA | 1.52 | 1.53 | 1.43
CAACUU | 0.893 | 0.889 | 0.886
CAGAAC | 1.11 | 1.13 | 1.13
AAUGAC | 1.08 | 1.1 | 1.09
UAUGCG | 0.899 | 0.892 | 0.894
AUAUAC | 0.837 | 0.813 | 0.766

Sequence | RBNS R-value (protein concentration: 250 nM) | RBNS R-value (protein concentration: 500 nM) | RBNS R-value (protein concentration: 1000 nM)
UUGAUA | 1.72 | 1.92 | 1.6
CUCGUG | 0.979 | 0.913 | 0.998
AAUUUC | 1.06 | 1.11 | 1.05
CCUGAC | 1.14 | 1.07 | 1.12
AUUUGG | 1.1 | 1.17 | 1.06
GAUUAC | 1.36 | 1.48 | 1.29
AAUCAA | 0.817 | 0.94 | 0.899
GAUGAC | 1.8 | 1.8 | 1.51
UGCAAG | 0.989 | 1.01 | 1.03
CUUUUU | 0.934 | 0.932 | 0.919
ACUGAC | 1.04 | 1.03 | 1.04
CAUGUG | 0.924 | 0.964 | 0.964
CAUUUG | 1.03 | 1.08 | 1.04
UUGAUG | 2.95 | 3.14 | 2.32
GUAGCC | 1.03 | 0.977 | 1.02
UCUGAC | 1.02 | 0.998 | 1.05
CCACAA | 0.988 | 0.991 | 1
CUUGAU | 2.01 | 2.15 | 1.74
GUAUCA | 0.785 | 0.812 | 0.852
AGGAUU | 1.04 | 1.06 | 1.06
CCUGAU | 1.99 | 2.08 | 1.66
CGGGGU | 1.06 | 1.04 | 1.07
UGUGAU | 1.55 | 1.73 | 1.39

Sequence | RBNS R-value (protein concentration: 250 nM) | RBNS R-value (protein concentration: 500 nM) | RBNS R-value (protein concentration: 1000 nM)
CCGAUU | 1.34 | 1.3 | 1.23
CGAGAG | 1.29 | 1.22 | 1.27
AGAGAA | 1.34 | 1.48 | 1.37
GAGAAA | 1.41 | 1.55 | 1.45
CGCGAU | 1.17 | 1.15 | 1.13
CCAUGU | 0.923 | 0.903 | 0.916
UAUGCC | 0.946 | 0.891 | 0.903
CAGAGA | 1.28 | 1.31 | 1.3
AGUCCC | 1.01 | 0.956 | 1.01
CCUGCG | 1.1 | 1.05 | 1.1
AUUCCA | 1.24 | 1.23 | 1.22
CGAUCG | 0.905 | 0.881 | 0.937
CAGUAA | 0.864 | 0.913 | 0.866
CCGGGU | 1.19 | 1.08 | 1.17
CUCCCU | 0.934 | 0.873 | 0.909
AAUGUU | 0.827 | 0.922 | 0.9
AUGAGA | 1.23 | 1.31 | 1.23
ACCUGA | 1.51 | 1.48 | 1.37
ACCUGG | 1.19 | 1.11 | 1.17
GCCAAA | 1.06 | 1.08 | 1.1
UAUGUA | 0.792 | 0.805 | 0.771
ACAACG | 0.949 | 0.979 | 0.966
UCGACU | 0.956 | 0.919 | 0.936

Sequence | RBNS R-value (protein concentration: 250 nM) | RBNS R-value (protein concentration: 500 nM) | RBNS R-value (protein concentration: 1000 nM)
AGAAAA | 1.27 | 1.48 | 1.35
CACCUG | 1.41 | 1.3 | 1.29
CGAGGC | 1.15 | 1.08 | 1.17
CUGACA | 1.13 | 1.11 | 1.11
UUUUUG | 1.18 | 1.26 | 1.16
GGUGAA | 0.997 | 1.06 | 1.06
GAUUAG | 1.3 | 1.4 | 1.25
CUGGGC | 1.06 | 0.987 | 1.04
UUGACG | 1.14 | 1.1 | 1.07
GAUUUG | 1.88 | 1.94 | 1.51
CCCGGG | 1.56 | 1.3 | 1.42
UGAUGC | 2.31 | 2.42 | 1.91
GAUGAU | 2.43 | 2.58 | 1.9
CCUCGA | 1.12 | 1.08 | 1.11
GCGCGA | 1.1 | 1.12 | 1.11
GCGGUA | 0.985 | 0.954 | 1
ACCGAA | 1.07 | 1.11 | 1.09
CUCUAC | 0.858 | 0.793 | 0.813
UAUGGG | 0.895 | 0.916 | 0.918
AGGAUA | 0.981 | 1.03 | 1.01
GUGAGA | 1.02 | 1.08 | 1.1
UACAAA | 0.828 | 0.904 | 0.843
GAGGCC | 1.15 | 1.07 | 1.13

Sequence | RBNS R-value (protein concentration: 250 nM) | RBNS R-value (protein concentration: 500 nM) | RBNS R-value (protein concentration: 1000 nM)
UACCGG | 0.983 | 0.914 | 0.955
CAAUGA | 1.34 | 1.41 | 1.24
ACUGAG | 1.08 | 1.13 | 1.11
GCACGA | 1.08 | 1.09 | 1.1
GAUGAA | 1.88 | 2 | 1.59
UGAGUG | 1.07 | 1.11 | 1.06
AAUGCU | 0.913 | 0.938 | 0.914
GAUUUU | 1.78 | 1.92 | 1.53
GAUUGU | 1.04 | 1.04 | 0.998
AAUUAG | 0.847 | 0.908 | 0.88
GCACCU | 1.21 | 1.11 | 1.13
GUUGAC | 1.01 | 0.99 | 1.02
CUGCGG | 1.03 | 0.975 | 1.05
AUGAAU | 1.08 | 1.18 | 1.04
GAUUGG | 1.37 | 1.37 | 1.25
CUGAUG | 2.47 | 2.58 | 1.97
UCUGAG | 1.12 | 1.1 | 1.14
CUGAUA | 1.57 | 1.71 | 1.43
UACCCG | 1.3 | 1.16 | 1.2
UAUAGC | 0.876 | 0.87 | 0.833
AUGAUC | 1.38 | 1.42 | 1.24
CCCAGU | 1.09 | 1.03 | 1.06
UGAUCA | 1.2 | 1.26 | 1.17

Sequence | RBNS R-value (protein concentration: 250 nM) | RBNS R-value (protein concentration: 500 nM) | RBNS R-value (protein concentration: 1000 nM)
CUUUGG | 0.959 | 0.914 | 0.962
UCGGCU | 0.925 | 0.885 | 0.937
UGCUAU | 0.951 | 0.947 | 0.896
AGUGAA | 0.981 | 1.04 | 1.05
AUGUGA | 1.15 | 1.26 | 1.14
GAGAAG | 1.33 | 1.36 | 1.29
CAUUAC | 0.794 | 0.766 | 0.761
CCAAAU | 0.978 | 1.04 | 0.995
AGAGAG | 1.19 | 1.25 | 1.24
AAUUCG | 0.99 | 1.06 | 1.02
UAUUUA | 0.769 | 0.744 | 0.736
AUGAUU | 2.75 | 3 | 2.19
GCGAUG | 1.37 | 1.39 | 1.28
AAUUCU | 1.01 | 1.07 | 1.06
CAUGAU | 2.24 | 2.42 | 1.85
GCACGG | 1.02 | 0.986 | 1.05
ACCUGC | 1.09 | 1.03 | 1.07
UGUGAG | 0.948 | 1 | 1.06
CGCCCG | 1.43 | 1.22 | 1.33
CUUUGU | 0.825 | 0.805 | 0.863
AGCGUA | 0.911 | 0.94 | 0.898
AGGAUG | 1.1 | 1.1 | 1.12
CCCCGA | 1.37 | 1.23 | 1.31
